Measured values: PubChem BioAssay (NCATS)
“And” between values parts separate entries of the source, which are not always exact repeats. Equal entries are not always repeated. Results filed as inconclusive are left out. A number with no mark means an inactive call. The source made the active and inactive calls. Unless noted, the call rests on the fitted dose curve; in most records, active means well fitted curve in the direction sought with a large enough effect; inconclusive means small, poorly fitted or top-dose-only effect, or another doubt; inactive means no such curve, though single readings can be large; an effect the other way counts as inactive or inconclusive.

Target: Cytochrome P450 2C9 (Homo sapiens) (UniProt P11712)
Experiment: Cytochrome P450 family 2 subfamily C member 9 (CYP2C9) small molecule antagonists: luciferase biochemical (cell-free) qHTS assay (AID 1645842; active means well fitted curve in the direction sought with a large enough effect in the repeat runs; an effect the other way counts as inactive or inconclusive; further: nearly all actives have a fitted effect of over 55% in size)
Details: P450-Glo CYP2C9 enzyme assay, luciferin luminescence; series mostly up to 57.4 µM; activity change, negative = inhibition: at the top concentration
Procedure, shortened: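 P450-Glo CYP2C9 system: proluciferin substrate with enzyme in mix containing 0.4% BSA, 10 min at room temperature, then NADPH regeneration solution added and incubated 1 h at 37C. Detection reagent stopped reaction; luminescence read after 20 min as RLU.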
On the % scale 0 is the no-effect control and ±100 the full control effect; potency means the concentration at half of the fitted maximal effect.

Chain of Cytochrome P450 2C9 (Homo sapiens) (P11712 whole entry, looked up): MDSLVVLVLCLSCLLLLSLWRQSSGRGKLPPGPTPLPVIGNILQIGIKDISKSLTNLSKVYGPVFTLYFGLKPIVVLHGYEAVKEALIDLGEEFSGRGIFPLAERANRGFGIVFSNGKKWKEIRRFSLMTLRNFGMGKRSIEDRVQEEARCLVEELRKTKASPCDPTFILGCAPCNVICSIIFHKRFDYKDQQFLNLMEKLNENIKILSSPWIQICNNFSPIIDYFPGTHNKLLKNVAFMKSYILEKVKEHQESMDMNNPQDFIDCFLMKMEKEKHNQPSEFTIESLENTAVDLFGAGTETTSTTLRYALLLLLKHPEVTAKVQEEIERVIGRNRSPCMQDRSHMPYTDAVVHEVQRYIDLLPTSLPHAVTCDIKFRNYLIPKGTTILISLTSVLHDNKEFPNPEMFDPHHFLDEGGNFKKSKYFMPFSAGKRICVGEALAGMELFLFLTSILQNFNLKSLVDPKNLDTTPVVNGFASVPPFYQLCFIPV

Row | SMILES | activity change, negative = inhibition | Potency
1 | COc1ccccc1N1CCN(CCCCNC(=O)c2ccc(-c3ccc(C(C)=O)cc3)cc2)CC1 | 1.64% | 
2 | CNCCCCOc1ccccc1Cc1ccccc1 | -1.41% | 
3 | O=C1c2cccc3c2[C@H](CCC3)CN1[C@@H]1CN2CCC1CC2 | 11.7% | 
4 | CCCCCCCC/C=C\CCCCCCCCN |  | 19.5 µM (active)
5 | CN(C)CCOC(=O)C(c1ccccc1)C1(O)CCCC1 (configuration not stated) | 12% | 
6 | O=C(O)C(Cc1cc(I)c(O)c(I)c1)c1ccccc1 (configuration not stated) |  | 15.1 µM (active) and 11 µM (active)
7 | CCOCCn1c(N2CCCN(C)CC2)nc2ccccc21 | 0.768% | 
8 | CC(C)Cn1cnc2c1c(=O)n(C)c(=O)n2C | 7.86% | 
9 | COc1ccc2c(c1)c1c3n2CCN(C)C3=NCC1 | 11.3% | 

System: not listed separately
Experiment: Primary qHTS for inhibitors of nuclear receptor binding SET domain protein 2 (NSD2) in an isogenic RCH-ACV NSD2 p.E1099K mutant (9B) (AID 1645876); further: nearly all actives have a fitted effect of over 70% in size
Details: RCH-ACV (leukaemia line) NSD2 E1099K (9B) viability, CellTiter-Glo, 72 h; series mostly up to 44.9 µM; activity change, negative = viability loss: at the top concentration

Row | SMILES | activity change, negative = viability loss | Potency | outcome
10 | Nc1nc(N)c(-c2ccccc2)s1 | 8.57% |  | 
11 | CN1CCN(c2cc3c(cc2F)c(=O)c(C(=O)O)cn3-c2ccc(F)cc2)CC1 |  | 11.9 µM (active) | 
12 | O=[N+]([O-])c1cccc(S(=O)(=O)NCCNS(=O)(=O)c2cccc([N+](=O)[O-])c2)c1 | -9.33% |  | 
13 | CC(=O)Nc1ncc([N+](=O)[O-])s1 |  |  | inactive
14 | CC1=C(C(=O)O)N2C(=O)[C@@H](NC(=O)[C@H](N)c3ccccc3)[C@H]2SC1 | -12.3% |  | 
15 | O=C(NCCc1c[nH]c2ccccc12)c1cccnc1 | -18.4% |  | 
16 | CN(Cc1ccc(C(C)(C)C)cc1)Cc1cccc2ccccc12 | -10.1% |  | 
17 | Cc1ncc(CO)c(C=O)c1O | 8.52% |  | 
18 | CC(C)(C)NC[C@H](O)COc1nsnc1N1CCOCC1 | 5.19% |  | 
19 | CCCCCN=C(N)N/N=C/c1c[nH]c2ccc(OC)cc12 |  | 7.5 µM (active) | 
20 | Cc1cccc(C)c1NC(=O)CN1CCCCCC1 | 6.83% |  | 
21 | COC(=O)C(c1ccccc1Cl)N1CCc2sccc2C1 (configuration not stated) | -14.8% |  | 
22 | COc1ccc(CN(CCN(C)C)c2ncccn2)cc1 | -9.2% |  | 
23 | O=C(CN1CCN(Cc2ccc3c(c2)OCO3)CC1)N1c2ccccc2Sc2ccccc21 | -19.3% |  | 
24 | CC(=O)NCCCCCC(=O)O |  |  | inactive
25 | C=C1c2cccc(O)c2C(O)=C2C(=O)[C@]3(O)C(O)=C(C(N)=O)C(=O)[C@@H](N(C)C)[C@@H]3[C@@H](O)[C@H]12 | -16.4% |  | 
26 | CCN(CC)CCOc1ccc2c(c1)C(=O)c1cc(OCCN(CC)CC)ccc1-2 |  | 9.44 µM (active) | 
27 | CC(CNC1CCCCC1)OC(=O)c1ccccc1 (configuration not stated) | -14.9% |  | 
28 | CC(C)[C@@H]1CC[C@@H](C)CC1=O |  |  | inactive
29 | COc1ccccc1N1CCN(CCCCNC(=O)c2ccc(-c3ccc(C(C)=O)cc3)cc2)CC1 | -26% |  | 
30 | CCCCCCCC/C=C\CCCCCCCCN | -19.5% |  | 
31 | CN(C)CCOC(=O)C(c1ccccc1)C1(O)CCCC1 (configuration not stated) | -7.71% |  | 
32 | O=C(O)C(Cc1cc(I)c(O)c(I)c1)c1ccccc1 (configuration not stated) | -28.5% |  | 
33 | CC(=O)OCC(=O)[C@H]1CC[C@H]2[C@@H]3CCC4=CC(=O)CC[C@]4(C)[C@H]3CC[C@]12C | -0.64% |  | 
34 | CCOCCn1c(N2CCCN(C)CC2)nc2ccccc21 | -3.92% |  | 
35 | CC(C)Cn1cnc2c1c(=O)n(C)c(=O)n2C | -14.2% |  | 
36 | COc1ccc2c(c1)c1c3n2CCN(C)C3=NCC1 | 1.18% |  | 
37 | C#C[C@]1(O)CC[C@H]2[C@@H]3[C@H](C)CC4=C(CCC(=O)C4)[C@H]3CC[C@@]21C |  | 23.7 µM (active) | 
